# Several values for one entry are separate records, joined by “and”; a condition that tells them apart may be missing. Equal values may be shown once. Records with an inconclusive call do not appear. Where a call stands in place of a potency, no number is given. Activity calls are given as the source filed them. Unless noted, the call rests on the fitted dose curve.
# Columns and labels:
# [1] = target: Bile acid receptor (Homo sapiens) (UniProt Q96RI1); experiment: qHTS assay for small molecule antagonists of farnesoid X receptor signaling (AID 588526)
# Sequence of Bile acid receptor (Homo sapiens) (Q96RI1 whole entry, looked up): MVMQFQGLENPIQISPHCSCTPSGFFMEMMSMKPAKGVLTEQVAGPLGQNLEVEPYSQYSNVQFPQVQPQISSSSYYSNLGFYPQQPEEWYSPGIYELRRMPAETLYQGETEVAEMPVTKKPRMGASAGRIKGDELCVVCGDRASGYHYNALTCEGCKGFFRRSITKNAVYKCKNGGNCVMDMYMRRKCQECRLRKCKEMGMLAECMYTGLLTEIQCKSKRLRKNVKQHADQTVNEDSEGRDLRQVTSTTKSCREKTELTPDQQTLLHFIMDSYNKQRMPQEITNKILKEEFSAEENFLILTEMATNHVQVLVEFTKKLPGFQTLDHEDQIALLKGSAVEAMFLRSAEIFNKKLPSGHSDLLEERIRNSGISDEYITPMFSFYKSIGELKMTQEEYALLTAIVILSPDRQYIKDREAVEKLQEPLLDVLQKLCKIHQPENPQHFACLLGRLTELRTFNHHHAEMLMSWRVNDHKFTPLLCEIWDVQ
# Procedure, shortened: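 Beta-lactamase reporter antagonist mode: HEK293T FXR-UAS-bla cells, titrated compound, CDCA stimulation, 16 h 37 C, CCF4 dye 2 h RT. Data normalized to CDCA 50 uM and DMSO; Hill-fit IC50.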
# [2] = target: Glucocorticoid receptor (Homo sapiens) (UniProt P04150); experiment: qHTS assay for small molecule agonists of glucocorticoid receptor signaling (AID 588532; active means well fitted curve in the direction sought with a large enough effect in the signal ratio, with a control signal flat; the % refers to the signal ratio); details: HeLa MMTV-bla, beta-lactamase ratio, agonist, 18 h; stronger effect = higher value; percent of dexamethasone control, DMSO zero
# Sequence of Glucocorticoid receptor (Homo sapiens) (P04150 whole entry, looked up): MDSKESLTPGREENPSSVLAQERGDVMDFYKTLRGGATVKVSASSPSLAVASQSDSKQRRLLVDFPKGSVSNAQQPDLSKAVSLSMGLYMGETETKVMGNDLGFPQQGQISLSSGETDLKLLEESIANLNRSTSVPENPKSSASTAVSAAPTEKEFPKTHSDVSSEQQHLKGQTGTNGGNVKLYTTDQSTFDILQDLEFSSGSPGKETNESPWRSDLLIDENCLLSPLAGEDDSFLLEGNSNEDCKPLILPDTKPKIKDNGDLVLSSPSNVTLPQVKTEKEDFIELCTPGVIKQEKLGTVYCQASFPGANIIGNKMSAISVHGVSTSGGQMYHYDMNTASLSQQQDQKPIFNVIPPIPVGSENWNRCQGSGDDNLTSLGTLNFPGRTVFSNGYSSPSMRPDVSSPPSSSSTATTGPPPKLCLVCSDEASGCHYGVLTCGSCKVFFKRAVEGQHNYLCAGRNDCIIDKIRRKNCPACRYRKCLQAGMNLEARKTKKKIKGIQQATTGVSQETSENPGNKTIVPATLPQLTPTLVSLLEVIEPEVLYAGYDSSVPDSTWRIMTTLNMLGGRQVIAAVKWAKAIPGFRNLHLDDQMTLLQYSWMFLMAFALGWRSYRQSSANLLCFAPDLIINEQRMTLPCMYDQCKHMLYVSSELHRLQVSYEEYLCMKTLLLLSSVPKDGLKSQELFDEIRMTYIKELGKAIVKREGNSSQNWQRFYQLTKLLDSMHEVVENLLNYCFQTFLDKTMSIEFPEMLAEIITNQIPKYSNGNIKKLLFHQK
# Procedure, shortened: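 Using MMTV-bla HeLa cells in medium with 1% stripped FBS and 25 mM HEPES, compounds were titrated and incubated overnight-length (18 h). Beta-lactamase cleavage of CCF4 was quantified by dual-emission fluorescence.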
# [3] = target: Glucocorticoid receptor (Homo sapiens) (UniProt P04150); experiment: qHTS assay for small molecule antagonists of glucocorticoid receptor signaling (AID 588533; active means well fitted inhibition curve with a large enough effect in the signal ratio, with a control signal flat, not every such curve was filed as active; the % refers to the signal ratio;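 further: cells stimulated with 2 nM dexamethasone as agonist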)
# Procedure, shortened: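 Antagonist-mode qHTS: compound titrations added to GRE-bla HeLa cells, then dexamethasone 2 nM final; 18 h, 37 C. CCF4 FRET fluorescence normalized to dexamethasone and DMSO; IC50 from Hill fit.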
# [4] = qHTS assay for small molecule antagonists of peroxisome proliferator-activated receptor delta signaling (AID 588535; active means well fitted inhibition curve with a large enough effect in the signal ratio, with a control signal flat, not every such curve was filed as active; the % refers to the signal ratio;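 on max response: cells co-treated with a PPAR-delta agonist as stimulator during compound exposure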); details: HEK293T PPARd-UAS-bla, beta-lactamase FRET ratio, 18 h; 460 nm channel
# Procedure, shortened: (§1)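 Antagonist-mode qHTS using GeneBLAzer PPAR-delta-UAS-bla HEK293T cells; compound exposure 18 hrs at 37 C over a titration. Ratiometric CCF4 fluorescence at 460/530 nm; concentration-response points fitted to the Hill equation.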
# [5] = target: Peroxisome proliferator-activated receptor delta (Homo sapiens) (UniProt Q03181); experiment: as above
# Sequence of Peroxisome proliferator-activated receptor delta (Homo sapiens) (Q03181 whole entry, looked up): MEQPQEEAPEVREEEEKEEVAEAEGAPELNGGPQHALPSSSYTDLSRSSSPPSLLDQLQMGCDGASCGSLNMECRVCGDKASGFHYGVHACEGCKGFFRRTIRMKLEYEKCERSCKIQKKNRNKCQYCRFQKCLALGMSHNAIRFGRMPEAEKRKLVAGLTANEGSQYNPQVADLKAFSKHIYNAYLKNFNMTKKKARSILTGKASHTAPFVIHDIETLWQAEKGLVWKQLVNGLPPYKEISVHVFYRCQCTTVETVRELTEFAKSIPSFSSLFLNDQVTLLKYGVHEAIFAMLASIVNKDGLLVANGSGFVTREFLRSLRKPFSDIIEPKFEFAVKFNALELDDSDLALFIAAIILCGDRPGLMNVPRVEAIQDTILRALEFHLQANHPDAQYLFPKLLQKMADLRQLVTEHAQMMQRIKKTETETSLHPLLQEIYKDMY
# Procedure, shortened: as §1
# [6] = target: Peroxisome proliferator-activated receptor gamma (Homo sapiens) (UniProt P37231); experiment: qHTS assay for small molecule agonists of peroxisome proliferator-activated receptor gamma signaling (AID 588536; active means well fitted curve in the direction sought with a large enough effect in the signal ratio, with a control signal flat, not every such curve was filed as active; the % refers to the signal ratio)
# Sequence of Peroxisome proliferator-activated receptor gamma (Homo sapiens) (P37231 whole entry, looked up): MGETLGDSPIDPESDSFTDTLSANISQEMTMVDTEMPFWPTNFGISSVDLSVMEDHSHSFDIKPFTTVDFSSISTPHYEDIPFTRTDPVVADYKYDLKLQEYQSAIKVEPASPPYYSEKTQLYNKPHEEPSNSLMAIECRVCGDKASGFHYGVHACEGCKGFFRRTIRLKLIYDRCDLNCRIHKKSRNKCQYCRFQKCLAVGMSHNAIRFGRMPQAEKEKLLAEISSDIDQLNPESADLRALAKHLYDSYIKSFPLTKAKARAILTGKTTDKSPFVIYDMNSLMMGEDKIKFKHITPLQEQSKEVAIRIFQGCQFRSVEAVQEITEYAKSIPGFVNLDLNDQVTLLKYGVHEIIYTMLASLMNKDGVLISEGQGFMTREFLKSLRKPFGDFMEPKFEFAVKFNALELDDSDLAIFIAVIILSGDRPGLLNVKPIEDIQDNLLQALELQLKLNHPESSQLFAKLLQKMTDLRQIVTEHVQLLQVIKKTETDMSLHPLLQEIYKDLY
# Procedure, shortened: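 Beta-lactamase reporter read-out: CCF4 fluorescence (ex 405, em 460/530 nm) after 2 h at RT. HEK293 GeneBLAzer cells were treated for 16 h at 37 C. Hill fits gave EC50 and efficacy versus 2 uM rosiglitazone (100%) and DMSO (0%).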
# [7] = target: Peroxisome proliferator-activated receptor gamma (Homo sapiens) (UniProt P37231); experiment: qHTS assay for small molecule antagonists of peroxisome proliferator-activated receptor gamma signaling (AID 588537; active means well fitted inhibition curve with a large enough effect in the signal ratio, with a control signal flat, not every such curve was filed as active; the % refers to the signal ratio;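 further: reporter cells co-stimulated with 50 nM rosiglitazone agonist during compound treatment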)
# Procedure, shortened: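 Cell-based beta-lactamase assay; GW9662 served as the antagonist control. Stimulation used rosiglitazone, final 50 nM, 16 h, 37 C.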
# [8] = target: Vitamin D3 receptor (Homo sapiens) (UniProt P11473); experiment: qHTS assay for small molecule antagonists of vitamin D receptor signaling (AID 588541);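 further: receptor activated by calcitriol during compound treatment; series mostly up to about 77 µM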
# Sequence of Vitamin D3 receptor (Homo sapiens) (P11473 whole entry, looked up): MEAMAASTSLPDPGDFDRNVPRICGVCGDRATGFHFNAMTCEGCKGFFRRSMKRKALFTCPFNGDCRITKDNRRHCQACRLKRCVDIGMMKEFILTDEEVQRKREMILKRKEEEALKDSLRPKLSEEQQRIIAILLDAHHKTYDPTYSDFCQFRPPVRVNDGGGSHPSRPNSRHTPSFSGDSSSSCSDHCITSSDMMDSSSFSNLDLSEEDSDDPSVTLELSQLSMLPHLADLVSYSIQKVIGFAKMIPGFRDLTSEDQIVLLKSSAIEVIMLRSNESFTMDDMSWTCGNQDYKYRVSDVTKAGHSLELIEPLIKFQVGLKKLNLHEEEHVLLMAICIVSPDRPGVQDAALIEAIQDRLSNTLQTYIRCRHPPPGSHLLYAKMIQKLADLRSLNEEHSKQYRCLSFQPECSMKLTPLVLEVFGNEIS
# Procedure, shortened: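 Antagonist-mode beta-lactamase reporter assay: HEK293T VDR-UAS-bla cells were exposed to titrated compound alongside 1-alpha,25-dihydroxyvitamin D3 at 3 nM final for 16 h. Values were normalized to the 50 nM agonist control and DMSO basal, with IC50 and efficacy from Hill equation fits.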
# [9] = target: Vitamin D3 receptor (Homo sapiens) (UniProt P11473); experiment: qHTS assay for small molecule agonists of vitamin D receptor signaling (AID 588543)
# Procedure, shortened: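 VDR-UAS-bla HEK293T cells, 2000/well, 2% charcoal-stripped FBS; compound titration 16 h at 37 C; CCF4 beta-lactamase ratio read. Normalized to 50 nM 1-alpha,25-dihydroxyvitamin D3 (100%) and DMSO; Hill fit gives EC50, efficacy.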
# [10] = qHTS assay for small molecule agonists of retinoid X receptor alpha signaling (AID 588544); details: HEK293T RXRa-UAS-bla, beta-lactamase reporter, 18 h; 530 nm emission
# [11] = target: Retinoic acid receptor RXR-alpha (Homo sapiens) (UniProt P19793); experiment: as above
# Sequence of Retinoic acid receptor RXR-alpha (Homo sapiens) (P19793 whole entry, looked up): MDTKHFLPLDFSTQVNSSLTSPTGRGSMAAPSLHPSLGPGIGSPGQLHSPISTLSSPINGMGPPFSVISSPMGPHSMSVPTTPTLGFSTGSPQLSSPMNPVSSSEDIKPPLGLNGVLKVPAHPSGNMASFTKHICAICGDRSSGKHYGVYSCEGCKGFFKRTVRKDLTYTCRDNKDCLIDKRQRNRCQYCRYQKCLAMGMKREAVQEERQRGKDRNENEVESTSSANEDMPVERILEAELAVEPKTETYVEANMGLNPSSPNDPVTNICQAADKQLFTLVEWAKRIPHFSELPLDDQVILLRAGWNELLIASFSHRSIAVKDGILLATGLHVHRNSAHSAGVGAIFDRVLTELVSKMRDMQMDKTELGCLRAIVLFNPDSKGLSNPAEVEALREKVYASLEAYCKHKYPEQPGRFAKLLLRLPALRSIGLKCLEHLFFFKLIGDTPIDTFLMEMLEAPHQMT
# [12] = target: Thyroid hormone receptor beta (Homo sapiens) (UniProt P10828); experiment: qHTS assay for small molecule agonists of thyroid hormone receptor beta signaling (AID 588545)
# Sequence of Thyroid hormone receptor beta (Homo sapiens) (P10828 whole entry, looked up): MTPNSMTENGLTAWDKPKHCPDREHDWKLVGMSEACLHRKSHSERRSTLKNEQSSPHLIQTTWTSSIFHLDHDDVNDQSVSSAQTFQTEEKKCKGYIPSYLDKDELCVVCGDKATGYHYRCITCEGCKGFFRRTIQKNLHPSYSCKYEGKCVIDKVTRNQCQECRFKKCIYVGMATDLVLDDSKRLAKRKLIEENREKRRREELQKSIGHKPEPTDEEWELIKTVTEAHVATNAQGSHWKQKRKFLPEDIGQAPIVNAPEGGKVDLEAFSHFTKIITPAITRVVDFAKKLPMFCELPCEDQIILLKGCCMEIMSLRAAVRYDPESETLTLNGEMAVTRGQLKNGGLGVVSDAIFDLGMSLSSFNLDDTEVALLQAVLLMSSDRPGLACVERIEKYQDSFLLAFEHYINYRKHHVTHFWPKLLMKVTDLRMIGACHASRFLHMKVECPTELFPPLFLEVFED
# Procedure, shortened: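 Compounds were tested as agonists in TR-UAS-bla-GripTite HEK 293 cells. After 18 hrs at 37 C, CCF4 substrate was added and fluorescence read after 2 hrs at room temperature.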
# [13] = target: Thyroid hormone receptor beta (Homo sapiens) (UniProt P10828); experiment: qHTS assay for small molecule antagonists of thyroid hormone receptor beta signaling (AID 588547; active means well fitted inhibition curve with a large enough effect in the signal ratio, with a control signal flat, not every such curve was filed as active; the % refers to the signal ratio;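 further: cells stimulated with 0.4 nM T3 agonist during compound exposure; series mostly up to about 77 µM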); details: TR-UAS-bla HEK293, beta-lactamase ratio, antagonist mode, 18 h
# Procedure, shortened: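 Inhibition of T3-driven (0.4nM final) beta-lactamase reporter activity was measured over 0.59 nM to 92 uM compound after 18 h at 37 C. The cells were GripTite HEK293 TR-UAS-bla in charcoal/dextran-stripped serum, with CCF4 ratio read-out and IC50 from Hill fits.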
# [14] = target: Voltage-gated inwardly rectifying potassium channel KCNH2 (Homo sapiens) (UniProt Q12809); experiment: qHTS Assay for Small Molecule Inhibitors of the Human hERG Channel Activity (AID 588834; active means well fitted inhibition curve with a large enough effect;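 further: top concentration of the series differs between compounds; lower thallium flux fluorescence means stronger hERG block; nearly all actives have a fitted effect of over 50% in size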)
# Sequence of Voltage-gated inwardly rectifying potassium channel KCNH2 (Homo sapiens) (Q12809 whole entry, looked up): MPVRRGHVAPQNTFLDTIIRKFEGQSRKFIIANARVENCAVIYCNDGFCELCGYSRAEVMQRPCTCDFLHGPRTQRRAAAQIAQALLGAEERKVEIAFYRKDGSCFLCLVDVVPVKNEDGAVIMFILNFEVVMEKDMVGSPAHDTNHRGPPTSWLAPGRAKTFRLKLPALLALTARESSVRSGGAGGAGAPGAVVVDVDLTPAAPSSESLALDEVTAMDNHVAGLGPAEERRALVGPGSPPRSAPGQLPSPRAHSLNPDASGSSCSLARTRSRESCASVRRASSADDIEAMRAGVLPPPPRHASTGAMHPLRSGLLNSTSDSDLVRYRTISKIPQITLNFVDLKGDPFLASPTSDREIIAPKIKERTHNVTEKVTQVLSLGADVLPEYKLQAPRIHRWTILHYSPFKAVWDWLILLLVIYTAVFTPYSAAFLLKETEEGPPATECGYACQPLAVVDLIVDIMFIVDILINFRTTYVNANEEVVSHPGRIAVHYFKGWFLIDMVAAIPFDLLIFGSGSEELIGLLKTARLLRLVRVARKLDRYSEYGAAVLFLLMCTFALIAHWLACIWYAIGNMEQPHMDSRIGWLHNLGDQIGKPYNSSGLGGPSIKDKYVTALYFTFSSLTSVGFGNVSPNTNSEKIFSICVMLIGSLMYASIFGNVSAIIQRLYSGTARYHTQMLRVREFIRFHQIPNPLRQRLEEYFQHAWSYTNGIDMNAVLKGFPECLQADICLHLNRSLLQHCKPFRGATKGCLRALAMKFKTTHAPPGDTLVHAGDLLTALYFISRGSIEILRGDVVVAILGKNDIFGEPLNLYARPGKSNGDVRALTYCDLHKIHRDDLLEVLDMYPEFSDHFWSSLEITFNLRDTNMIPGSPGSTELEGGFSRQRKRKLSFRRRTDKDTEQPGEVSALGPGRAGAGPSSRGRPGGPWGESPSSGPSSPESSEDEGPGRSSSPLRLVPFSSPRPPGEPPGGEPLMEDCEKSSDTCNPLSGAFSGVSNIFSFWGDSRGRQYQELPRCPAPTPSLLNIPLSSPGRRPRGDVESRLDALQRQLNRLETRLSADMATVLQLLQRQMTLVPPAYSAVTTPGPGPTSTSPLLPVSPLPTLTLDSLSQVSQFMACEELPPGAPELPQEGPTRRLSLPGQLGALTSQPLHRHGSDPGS
# Procedure, shortened: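 Thallium serves as surrogate for K+ influx through BacMam-delivered hERG in U2OS cells. Compounds are added for about 10 minutes after dye loading; stimulation buffer then starts flux, monitored kinetically on FDSS.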
# [15] = qHTS assay for small molecule activators of the p53 signaling pathway (AID 651743; active means well fitted activation curve with a large enough effect in the signal ratio, not every such curve was filed as active; the % refers to the signal ratio; further: series mostly up to about 92 µM); details: HCT-116 p53RE-bla, beta-lactamase FRET ratio, 16 h; stronger effect = higher value
# Procedure, shortened: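 A beta-lactamase reporter under p53 response element control, stably carried by HCT-116 cells, reported pathway activation. Test compounds were applied for 16 hours at 37 C, and fluorescence was measured 2 hours after adding the B/G FRET substrate.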
# [16] = qHTS assay for small molecule activators of the nuclear factor-kappa B (NF-kB) signaling pathway (AID 651749; active means well fitted activation curve with a large enough effect in the signal ratio; the % refers to the signal ratio; further: series mostly up to about 77 µM); details: NF-kB-bla ME-180 cells, beta-lactamase FRET ratio, 16 h; stronger effect = higher value
# Procedure, shortened: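 FRET-based beta-lactamase detection in ME-180 cells reports NF-kB response-element-driven transcription following overnight (16 hr) compound treatment.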
# [17] = qHTS assay for small molecule antagonists of retinoid X receptor alpha signaling (AID 588546; active means well fitted inhibition curve with a large enough effect in the signal ratio, with a control signal flat, not every such curve was filed as active; the % refers to the signal ratio;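 further: cells stimulated with 9-cis-retinoic acid as agonist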); details: HEK293T RXRa-UAS-bla, beta-lactamase ratio, antagonist mode; measured here: W530 green channel, cytotoxicity proxy
# Procedure, shortened: (§2)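 Beta-lactamase reporter inhibition, read as CCF4 fluorescence ratio (ex 405, em 460/530 nm) after 2 h at RT. HEK293T UAS-bla cells, 2500/well, were stimulated with 9-cis-RA at 500 or 100 nM final alongside test compound for 18 h at 37 C.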
# [18] = target: Retinoic acid receptor RXR-alpha (Homo sapiens) (UniProt P19793); experiment: as above; details: HEK293T RXRa-UAS-bla, beta-lactamase ratio, antagonist mode
# Procedure, shortened: as §2
# [19] = qHTS assay for small molecule agonists of the antioxidant response element (ARE) signaling pathway (AID 651741; active means well fitted activation curve with a large enough effect in the signal ratio; the % refers to the signal ratio; further: potency means the concentration at half of the fitted maximal effect)
# Procedure, shortened: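 Agonist activity is measured as ARE-driven beta-lactamase expression in a stable HepG2 reporter line, using 16 h compound treatment at 37 C and a FRET substrate fluorescence readout after 2 h.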
SMILES,outcome [1],activation [2],outcome [3],max response [4],Potency [5],outcome [6],outcome [7],outcome [8],outcome [9],max response [10],outcome [11],outcome [12],activity change % (negative = inhibition) [13],Potency [14],activation [15],activation [16],max response [17],max response [18],Potency [19]
C=C(C)C(=O)OCCCCCC,inactive,8.12% (inactive),inactive,4.68%,inactive,inactive,inactive,inactive,inactive,-12.9%,inactive,inactive,6.42% (inactive),inactive,-0.374% (inactive),0.571% (inactive),–,–,–
CCCCC(CC)CO (centres undefined),inactive,-4.31% (inactive),inactive,-4.39%,inactive,inactive,–,inactive,inactive,-6.11%,inactive,inactive,-6.25% (inactive),inactive,-4.64% (inactive),-1.43% (inactive),-1.2%,16% (inactive),inactive
Cc1ccc(Cl)cc1N,inactive,-7.53% (inactive),inactive,-18.2%,–,inactive,–,inactive,inactive,3.01%,inactive,inactive,-4.43% (inactive),inactive,0.545% (inactive),0.369% (inactive),-7.87%,0.248% (inactive),–
Nc1cc(Cl)c(N)c(Cl)c1,inactive,0.447% (inactive),inactive,7.4%,–,inactive,inactive,inactive,inactive,-14.2%,inactive,inactive,-9.25% (inactive),inactive,0.0675% (inactive) and 1.35% (inactive),–,7.26% and 6.97%,-5.31% (inactive) and -44.9% (inactive),42.2 µM (active)
O=C(Cl)c1cccc([N+](=O)[O-])c1,inactive,3.39% (inactive),inactive,33.5%,inactive,inactive,–,inactive,–,14.1%,inactive,inactive,5.89% (inactive),inactive,–,-0.912% (inactive),0.426%,24.8% (inactive),inactive
CC(=O)Nc1cccc(N)c1,inactive,-4.95% (inactive),inactive,38.5%,inactive,inactive,–,inactive,inactive,-8.93%,inactive,inactive,-3.78% (inactive),inactive,1.81% (inactive),0.511% (inactive),-0.371%,6.6% (inactive),–
CN(C)CCCNCCCN,inactive,-1.86% (inactive),inactive,-8.47%,–,inactive,–,inactive,inactive,-7.09%,inactive,–,–,inactive,-2.59% (inactive),–,-5.37%,0.789% (inactive),–
Cc1cc(C)cc([N+](=O)[O-])c1,inactive,-8.13% (inactive),inactive,-43.4%,inactive,inactive,–,inactive,inactive,8.04%,inactive,inactive,–,inactive,-0.0084% (inactive),0.968% (inactive),5.59%,4.7% (inactive),inactive
CCC(C)=O,inactive,-3.19% (inactive),inactive,-36.3%,inactive,inactive,–,inactive,–,-3%,inactive,inactive,-18.3% (inactive),inactive,-2.15% (inactive),-1.44% (inactive),-3.56%,0.0353% (inactive),inactive
O=[N+]([O-])c1ccc(NCCO)c(OCCO)c1,inactive,5.48% (inactive),inactive,15.8%,inactive,inactive,–,inactive,inactive,4.58%,inactive,inactive,-13.2% (inactive),inactive,-3% (inactive),–,-6.21%,-6.4% (inactive),–
CCCCCCCCCCCCOCC1CO1 (centres undefined),inactive,7.49% (inactive),inactive,36.4%,inactive,inactive,–,–,–,6.34%,inactive,inactive,-4.18% (inactive),inactive,–,-0.615% (inactive),–,–,–
CC(=O)c1cccc([N+](=O)[O-])c1,inactive,1.38% (inactive),inactive,13.5%,inactive,inactive,–,inactive,inactive,-6.78%,inactive,inactive,10.7% (inactive),inactive,-3.72% (inactive),–,3.27%,7.36% (inactive),inactive
CCCCCCC(=O)O,inactive,2.07% (inactive),inactive,-11.6%,inactive,–,–,inactive,–,-3.5%,inactive,inactive,-7.74% (inactive),inactive,-5.16% (inactive),–,-1.09%,7.92% (inactive),–
CCC(C)(C)OC,inactive,-0.431% (inactive),inactive,12.9%,–,inactive,inactive,–,–,10.3%,inactive,inactive,-6.68% (inactive),inactive,–,-0.279% (inactive),-18.1%,17% (inactive),inactive
CCCCC/C=C/C=C/C=O,inactive,-3.04% (inactive) and 0.369% (inactive),inactive,16.5%,inactive,inactive,–,inactive,inactive,-6.95% and 20%,inactive,inactive,6.77% (inactive) and -0.205% (inactive),inactive,-11.3% (inactive),-1.4% (inactive) and -2.02% (inactive),-1.35% and -13.3%,1.5% (inactive) and -3.35% (inactive),48.6 µM (active)
